Assay results published in PubChem BioAssay AID1159580 (chemical genetic matrix, 2015).
Several values for one entry are separate records, joined by “and”; a condition that tells them apart may be missing. Identical values can stand only once. Among all 5,500 compounds or so, about 2,000 (36%) were called active. Inconclusive results (about 18%) are left out. Cut-off read from the data, not from the text of the source: active = normalized growth mostly below about 0.91 (no sharp cut-off); inconclusive = no clear call, values can overlap the other calls; inactive = mostly above about 0.92. Some of the results follow.

Assay: chemical genetic growth profiling, strain panel (AID 1159580);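 note: tested at 20 µM; growth read once vehicle control cultures reached saturation at 30 °C; 1 = growth at the plate median or of vehicle wells; lower values mean less growth of the strain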
Settings: S. cerevisiae deletion strains, growth OD

For `COc1ccc2c(c1)OC/C(=C\c1ccc(OC)c(O)c1)C2=O`, the normalized growth (locus YAL013W, strain DEP1, stronger effect = lower value) was 0.72 (active), the normalized growth (locus YAL021C, strain ccr4, stronger effect = lower value) was 0.985 (inactive) and the normalized growth (locus YAL026C, strain drs2, stronger effect = lower value) was 0.865 (active). The normalized growth (locus YAL030W, strain snc1, stronger effect = lower value) was 0.935 (inactive), the normalized growth (locus YBL061C, strain skt5, stronger effect = lower value) was 0.905 (active) and the normalized growth (locus YBR009C, strain hhf1, stronger effect = lower value) was 0.781 (active). The normalized growth (locus YBR021W, strain FUR4, stronger effect = lower value) was 0.796 (active), the normalized growth (locus YBR023C, strain chs3, stronger effect = lower value) was 0.88 (active) and the normalized growth (locus YBR171W, strain sec66, stronger effect = lower value) was 0.919 (inactive). The normalized growth (locus YBR229C, strain ROT2, stronger effect = lower value) was 0.967 (inactive), the normalized growth (locus YBR231C, strain swc5, stronger effect = lower value) was 0.8 (active) and the normalized growth (locus YBR279W, strain paf1, stronger effect = lower value) was 0.912 (active). For the same compound, the normalized growth (locus YCL011C, strain gbp2, stronger effect = lower value) was 0.857 (active), the normalized growth (locus YCL016C, strain dcc1, stronger effect = lower value) was 0.881 (active) and the normalized growth (locus YCL029C, strain bik1, stronger effect = lower value) was 0.772 (active). The normalized growth (locus YCL069W, strain vba3, stronger effect = lower value) was 0.878 (active), the normalized growth (locus YCR088W, strain abp1, stronger effect = lower value) was 0.954 (inactive) and the normalized growth (locus YDL005C, strain med2, stronger effect = lower value) was 0.984 (inactive). For the same compound, the normalized growth (locus YDL035C, strain GPR1, stronger effect = lower value) was 0.818 (active), the normalized growth (locus YDL040C, strain nat1, stronger effect = lower value) was 0.953 (inactive) and the normalized growth (locus YDL074C, strain BRE1, stronger effect = lower value) was 0.534 (active). The normalized growth (locus YDL101C, strain DUN1, stronger effect = lower value) was 0.665 (active), the normalized growth (locus YDL185W, strain tfp1, stronger effect = lower value) was 0.909 (inactive) and the normalized growth (locus YDL192W, strain arf1, stronger effect = lower value) was 0.748 (active). The normalized growth (locus YDR001C, strain nth1, stronger effect = lower value) was 0.953 (inactive), the normalized growth (locus YDR069C, strain doa4, stronger effect = lower value) was 0.97 (inactive) and the normalized growth (locus YDR101C, strain arx1, stronger effect = lower value) was 0.855 (active). For the same compound, the normalized growth (locus YDR137W, strain rgp1, stronger effect = lower value) was 0.705 (active), the normalized growth (locus YDR150W, strain NUM1, stronger effect = lower value) was 0.894 (active) and the normalized growth (locus YDR159W, strain sac3, stronger effect = lower value) was 0.8 (active). The normalized growth (locus YDR162C, strain NBP2, stronger effect = lower value) was 0.475 (active), the normalized growth (locus YDR195W, strain ref2) was 1.11 (inactive) and the normalized growth (locus YDR297W, strain sur2, stronger effect = lower value) was 0.864 (active). For the same compound, the normalized growth (locus YDR318W, strain mcm21, stronger effect = lower value) was 0.574 (active), the normalized growth (locus YDR334W, strain swr1, stronger effect = lower value) was 0.894 (active) and the normalized growth (locus YDR335W, strain msn5, stronger effect = lower value) was 0.943 (inactive). For the same compound, the normalized growth (locus YDR388W, stronger effect = lower value) was 0.913 (active), the normalized growth (locus YDR392W, strain spt3, stronger effect = lower value) was 0.206 (active) and the normalized growth (locus YDR502C, strain sam2, stronger effect = lower value) was 0.69 (active). For the same compound, the normalized growth (locus YEL003W, strain gim4, stronger effect = lower value) was 0.806 (active), the normalized growth (locus YEL037C, strain rad23, stronger effect = lower value) was 0.954 (inactive) and the normalized growth (locus YEL061C, strain CIN8 (second series), stronger effect = lower value) was 0.935 (inactive). The normalized growth (locus YEL061C, strain CIN8, stronger effect = lower value) was 0.623 (active), the normalized growth (locus YER015W, strain faa2, stronger effect = lower value) was 0.874 (active) and the normalized growth (locus YER016W, strain bim1, stronger effect = lower value) was 0.949 (inactive). For the same compound, the normalized growth (locus YER110C, stronger effect = lower value) was 0.79 (active), the normalized growth (locus YER111C, strain swi4, stronger effect = lower value) was 0.964 (inactive) and the normalized growth (locus YER155C, strain BEM2 (second series), stronger effect = lower value) was 0.448 (active). The normalized growth (locus YER155C, strain BEM2, stronger effect = lower value) was 0.301 (active), the normalized growth (locus YER167W, strain BCK2, stronger effect = lower value) was 0.816 (active) and the normalized growth (locus YFR010W, strain ubp6, stronger effect = lower value) was 0.944 (inactive). For the same compound, the normalized growth (locus YGL078C, strain dbp3, stronger effect = lower value) was 0.878 (active), the normalized growth (locus YGL086W, strain mad1, stronger effect = lower value) was 0.517 (active) and the normalized growth (locus YGL167C, strain pmr1, stronger effect = lower value) was 0.947 (inactive). The normalized growth (locus YGL173C, strain kem1, stronger effect = lower value) was 0.878 (active), the normalized growth (locus YGL227W, strain vid30, stronger effect = lower value) was 0.813 (active) and the normalized growth (locus YGL240W, strain doc1, stronger effect = lower value) was 0.795 (active). For the same compound, the normalized growth (locus YGL248W, strain PDE1, stronger effect = lower value) was 0.603 (active), the normalized growth (locus YGL253W, strain hxk2, stronger effect = lower value) was 0.8 (active) and the normalized growth (locus YGR078C, strain PAC10, stronger effect = lower value) was 0.487 (active). The normalized growth (locus YGR135W, strain pre9, stronger effect = lower value) was 0.684 (active), the normalized growth (locus YGR229C, strain SMI1, stronger effect = lower value) was 0.386 (active) and the normalized growth (locus YGR252W, strain gcn5, stronger effect = lower value) was 0.545 (active). For the same compound, the normalized growth (locus YHR013C, strain ard1, stronger effect = lower value) was 0.783 (active), the normalized growth (locus YHR027C, strain rpn1, stronger effect = lower value) was 0.909 (active) and the normalized growth (locus YHR030C, strain SLT2, stronger effect = lower value) was 0.399 (active) and 0.978 (inactive). The normalized growth (locus YHR079C, strain IRE1 (second series), stronger effect = lower value) was 0.831 (active), the normalized growth (locus YHR079C, strain IRE1, stronger effect = lower value) was 0.968 (inactive) and the normalized growth (locus YHR094C, strain hxt1, stronger effect = lower value) was 0.812 (active). The normalized growth (locus YHR129C, strain ARP1, stronger effect = lower value) was 0.516 (active), the normalized growth (locus YHR142W, strain chs7, stronger effect = lower value) was 0.727 (active) and the normalized growth (locus YHR200W, strain rpn10, stronger effect = lower value) was 0.864 (active). For the same compound, the normalized growth (locus YIL066C, strain RNR3, stronger effect = lower value) was 0.665 (active), the normalized growth (locus YIL073C, strain SPO22, stronger effect = lower value) was 0.631 (active) and the normalized growth (locus YIL125W, strain kgd1, stronger effect = lower value) was 0.916 (active). The normalized growth (locus YIR030C, strain dcg1, stronger effect = lower value) was 0.854 (active), the normalized growth (locus YJL092W, strain hpr5, stronger effect = lower value) was 0.94 (inactive) and the normalized growth (locus YJL095W, strain BCK1 (second series), stronger effect = lower value) was 0.899 (active). For the same compound, the normalized growth (locus YJL095W, strain BCK1, stronger effect = lower value) was 0.262 (active) and 0.961 (inactive), the normalized growth (locus YJL115W, strain asf1, stronger effect = lower value) was 0.953 (inactive) and the normalized growth (locus YJL129C, strain trk1, stronger effect = lower value) was 0.776 (active). For the same compound, the normalized growth (locus YJL134W, strain LCB3, stronger effect = lower value) was 0.949 (inactive), the normalized growth (locus YJL154C, strain vps35, stronger effect = lower value) was 0.969 (inactive) and the normalized growth (locus YJL164C, strain tpk1, stronger effect = lower value) was 0.876 (active). For the same compound, the normalized growth (locus YJL166W, strain qcr8, stronger effect = lower value) was 0.654 (active), the normalized growth (locus YJL168C, strain set2, stronger effect = lower value) was 0.948 (inactive) and the normalized growth (locus YJL187C, strain SWE1 (second series), stronger effect = lower value) was 0.773 (active). The normalized growth (locus YJR043C, strain POL32, stronger effect = lower value) was 0.731 (active).
